These results are taken from PubChem BioAssay (EPA / NIEHS).

Read-out in assay [1]: Interleukin-8 (IL8), CXCL8 (gene 3576)
The assay is described as follows: BSK_CASM3C_IL8: BioMAP Diversity Plus: CASM3C Assay for Interleukin-8 (IL8) Biomarker Activity (AID 2283042).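 Note: IL-8 protein level quantified by ELISA.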 The conditions noted are these: primary human coronary artery smooth muscle cells; actives raise or lower the signal.

Read-out in assay [2]: Human Leukocyte Antigen - DR isotype (HLADR), HLA-DRA (gene 3122)
Put plainly: BSK_CASM3C_HLADR: BioMAP Diversity Plus: CASM3C Assay for Human Leukocyte Antigen - DR isotype (HLADR) Biomarker Activity (AID 2283043).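 Note: cell-surface HLA-DR protein level quantified by ELISA.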 The conditions noted are these: primary human coronary artery smooth muscle cells; actives raise or lower the signal.

Read-out in assay [3]: Macrophage colony-stimulating factor (MCSF), CSF1 (gene 1435)
The assay is described as follows: BSK_CASM3C_MCSF: BioMAP Diversity Plus: CASM3C Assay for Macrophage colony-stimulating factor (MCSF) Biomarker Activity (AID 2283044).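 Note: M-CSF protein amount quantified by ELISA after 24 h exposure.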 The conditions noted are these: primary human coronary artery smooth muscle cells; actives raise or lower the signal.

Read-out in assay [4]: Low-density lipoprotein receptor (LDLR), LDLR (gene 3949)
The assay is described as follows: BSK_CASM3C_LDLR: BioMAP Diversity Plus: CASM3C Assay for Low-density lipoprotein receptor (LDLR) Biomarker Activity (AID 2283045).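 Note: LDLR protein level on the cell surface quantified by ELISA.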 Particulars: primary human coronary artery smooth muscle cells; actives raise or lower the signal.

Read-out in assay [5]: Monocyte Chemoattractant Protein-1 (MCP1), CCL2 (gene 6347)
Put plainly: BSK_CASM3C_MCP1: BioMAP Diversity Plus: CASM3C Assay for Monocyte Chemoattractant Protein-1 (MCP1) Biomarker Activity (AID 2283046).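 Note: MCP-1 level quantified by ELISA 24 h after dosing.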 Particulars: primary human coronary artery smooth muscle cells; actives raise or lower the signal.

Assay [6] can be described thus: BSK_CASM3C_Proliferation: Cell Proliferation Assessment in the BioMAP Diversity Plus: CASM3C Assay (AID 2283047).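 Note: sulforhodamine B total protein stain as relative cell number at 560 nm; sub-confluent cells exposed 48 h before staining; fitted both ways against DMSO so gain or loss of cell number.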 The conditions noted are these: primary human coronary artery smooth muscle cells.
Read-out in assay [7]: Monokine induced gamma interferon (MIG), CXCL9 (gene 4283)
Put plainly: BSK_CASM3C_MIG: BioMAP Diversity Plus: CASM3C Assay for Monokine induced gamma interferon (MIG) Biomarker Activity (AID 2283048).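 Note: MIG protein level measured by ELISA.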 The conditions noted are these: primary human coronary artery smooth muscle cells; actives raise or lower the signal.

Read-out in assay [8]: serum amyloid A (SAA), SAA1 (gene 6288)
Put plainly: BSK_CASM3C_SAA: BioMAP Diversity Plus: CASM3C Assay for serum amyloid A (SAA) Biomarker Activity (AID 2283049).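 Note: SAA protein level quantified by ELISA.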 Particulars: primary human coronary artery smooth muscle cells; actives raise or lower the signal.

Assay [9] is described as follows: BSK_CASM3C_SRB: Viability Assessment in the BioMAP Diversity Plus: CASM3C Assay (AID 2283050).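 Note: total protein by SRB staining as cytotoxicity measure in parallel cultures; cells exposed to compound for 24 h.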 Particulars: primary human coronary artery smooth muscle cells.
Read-out in assay [10]: Thrombomodulin, THBD (gene 7056)
Put plainly: BSK_CASM3C_Thrombomodulin: BioMAP Diversity Plus: CASM3C Assay for Thrombomodulin Biomarker Activity (AID 2283051).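 Note: thrombomodulin protein level measured by ELISA 24 h after dosing.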 The conditions noted are these: primary human coronary artery smooth muscle cells; actives raise or lower the signal.

Read-out in assay [11]: Tissue Factor, F3 (gene 2152)
Put plainly: BSK_CASM3C_TissueFactor: BioMAP Diversity Plus: CASM3C Assay for Tissue Factor Biomarker Activity (AID 2283052).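 Note: cell surface tissue factor protein level read by ELISA.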 Particulars: primary human coronary artery smooth muscle cells; actives raise or lower the signal.

Read-out in assay [12]: Interferon-gamma inducible Protein 10 (IP10), CXCL10 (gene 3627)
The assay is described as follows: BSK_hDFCGF_IP10: BioMAP Diversity Plus: hDFCGF Assay for Interferon-gamma inducible Protein 10 (IP10) Biomarker Activity (AID 2283053). Particulars: primary human foreskin fibroblasts; actives raise or lower the signal. In short, it runs like this:
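ELISA read-out of IP-10 (CXCL10) from primary human skin fibroblasts, 24 h after compound addition. Gain or loss of signal versus DMSO baseline, bidirectional curve fitting.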

Read-out in assay [13]: Urokinase-type plasminogen activator receptor (uPAR), PLAUR (gene 5329)
The assay is described as follows: BSK_CASM3C_uPAR: BioMAP Diversity Plus: CASM3C Assay for Urokinase-type plasminogen activator receptor (uPAR) Biomarker Activity (AID 2283054).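 Note: cell-surface uPAR protein level quantified by ELISA.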 The conditions noted are these: primary human coronary artery smooth muscle cells; actives raise or lower the signal.

Read-out in assay [14]: Vascular cell adhesion molecule 1 (VCAM1), VCAM1 (gene 7412)
Put plainly: BSK_CASM3C_VCAM1: BioMAP Diversity Plus: CASM3C Assay for Vascular cell adhesion molecule 1 (VCAM1) Biomarker Activity (AID 2283055).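 Note: VCAM-1 protein level quantified by ELISA on the cells.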 The conditions noted are these: primary human coronary artery smooth muscle cells; actives raise or lower the signal.

Read-out in assay [15]: Collagen III, COL3A1 (gene 1281)
The assay is described as follows: BSK_hDFCGF_CollagenIII: BioMAP Diversity Plus: hDFCGF Assay for Collagen III Biomarker Activity (AID 2283056). The conditions noted are these: primary human foreskin fibroblasts; actives raise or lower the signal. In short, it runs like this:
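Human foreskin primary fibroblasts were exposed to test chemicals for 24 h, after which collagen III was quantified by ELISA. Activity was fitted bidirectionally against DMSO as negative control and baseline.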

Read-out in assay [16]: Epidermal growth factor receptor (EGFR), EGFR (gene 1956)
Put plainly: BSK_hDFCGF_EGFR: BioMAP Diversity Plus: hDFCGF Assay for Epidermal growth factor receptor (EGFR) Biomarker Activity (AID 2283057). Particulars: primary human foreskin fibroblasts; actives raise or lower the signal. In short, it runs like this:
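ELISA readout of EGFR on human dermal fibroblasts (primary foreskin cells), 24 h post-dosing; bidirectional curve fit vs DMSO baseline, gain or loss of signal scored.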

Read-out in assay [17]: Interleukin-8 (IL8), CXCL8 (gene 3576)
The assay is described as follows: BSK_hDFCGF_IL8: BioMAP Diversity Plus: hDFCGF Assay for Interleukin-8 (IL8) Biomarker Activity (AID 2283058). The conditions noted are these: primary human foreskin fibroblasts; actives raise or lower the signal. In short, it runs like this: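 hDFCGF human dermal fibroblasts; 24 h chemical exposure; IL-8 by ELISA; bidirectional curve fit vs DMSO baseline; gain or loss of signal scored.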

Assay [18] can be described thus: BSK_hDFCGF_Proliferation: Cell Proliferation Assessment in the BioMAP Diversity Plus: hDFCGF Assay (AID 2283059).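 Note: curves fitted for both rise and fall of signal versus DMSO baseline.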 The conditions noted are these: primary human foreskin fibroblasts. In a few lines:
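Steps: dose primary human dermal fibroblasts (foreskin); […] fix in 10% TCA; stain with 0.1% SRB; read 560 nm; fit gain or loss of signal against DMSO.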

Read-out in assay [19]: Macrophage colony-stimulating factor (MCSF), CSF1 (gene 1435)
Put plainly: BSK_hDFCGF_MCSF: BioMAP Diversity Plus: hDFCGF Assay for Macrophage colony-stimulating factor (MCSF) Biomarker Activity (AID 2283060). The conditions noted are these: primary human foreskin fibroblasts; actives raise or lower the signal. In short, it runs like this:
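Human foreskin primary fibroblasts were treated with test chemical for 24 h, and M-CSF was then measured by ELISA. Data were fitted bidirectionally against DMSO as the negative control and activity baseline.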

Assay [20] can be described thus: BSK_hDFCGF_SRB: Viability Assessment in the BioMAP Diversity Plus: hDFCGF Assay (AID 2283061).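 Note: cells exposed to compound for 24 h before the read.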 The conditions noted are these: primary human foreskin fibroblasts. In a few lines:
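Human foreskin primary fibroblasts were treated with compound and assessed 24 h after dosing. Total protein was measured by sulforhodamine B staining (0.1% SRB after 10% TCA fixation, 560 nm read) as a cytotoxicity marker, with bidirectional fitting against DMSO baseline.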

Activity calls are given as the source filed them. Rule for the calls: active = hit-call score of the fitted dose curve at least 0.9, where 1 is the maximum; inactive = score below 0.9.

As for `CN1C(=O)CC[C@H]1c1cccnc1`, the outcome in [1], in [2], in [3], in [4], in assay [5] and in assay [6] was inactive. For the same compound, the result in assay [7], in [8], in assay [9], in [10], in assay [11] and in [12] was inactive. For the same compound, the result in [13], in assay [14], in assay [15], in assay [16], in assay [17] and in assay [18] was inactive. Moreover, the outcome in [19] and in assay [20] was inactive.

Take `CCN(Cc1cccnc1)C(=O)c1cccc(Cl)c1[C@]1(C)C(=O)N(Cc2ccc(OC)cc2OC)c2ccc(Cl)cc21`: the outcome in assay [1], in assay [3], in [5], in [7], in assay [8] and in assay [9] was inactive. In addition, the result in assay [10], in assay [11], in assay [13], in assay [15], in assay [17] and in assay [20] was inactive. Also, the AC50 is 29.8 µM (active) in assay [2]; 1.39 µM (active) in assay [4]; 12.6 µM (active) in assay [6]; 7.05 µM (active) in assay [12]; 5.43 µM (active) in assay [14]; 5.95 µM (active) in [16]. Besides, the AC50 in assay [18] was 5.1 µM (active); in [19], 5.49 µM (active).

Take `CCCCCCCCCC(=O)O`: the outcome in [1], in assay [2], in assay [3], in assay [4], in assay [5] and in assay [6] was inactive. Moreover, the result in assay [7], in assay [8], in [9], in assay [10], in assay [11] and in assay [12] was inactive. Also, the outcome in assay [13], in assay [14], in assay [15], in [16], in [17] and in assay [18] was inactive. Moreover, the outcome in assay [19] and in [20] was inactive.

For the compound `CCN(Cc1cccc(S(=O)(=O)O)c1)c1ccc(C(=C2C=CC(=[N+](CC)Cc3cccc(S(=O)(=O)O)c3)C=C2)c2ccccc2S(=O)(=O)[O-])cc1`, the outcome in assay [1], in [2], in assay [3], in assay [4], in assay [5] and in assay [6] was inactive. In addition, the result in [7], in assay [8], in assay [9], in assay [10], in assay [11] and in [13] was inactive. Further, the outcome in assay [14], in [15], in assay [16], in assay [17], in [18] and in assay [19] was inactive. Moreover, in [20], the result was inactive. In [12], the AC50 is 18.8 µM (active).

For `COc1cccc([C@H](O)C2CCN(CCc3ccc(F)cc3)CC2)c1OC`, the outcome in assay [1], in assay [2], in assay [3], in [4], in assay [5] and in [6] was inactive. Also, the outcome in assay [7], in [8], in assay [9], in assay [10], in assay [11] and in assay [12] was inactive. In addition, the result in assay [13], in assay [14], in assay [15], in [16], in [17] and in assay [18] was inactive. In addition, the result in [19] and in assay [20] was inactive.

For orientation: AC50 means the concentration giving half of the maximal activity seen.
